{"source": "PubChem BioAssay", "note": "Results filed as inconclusive are left out. Values without a mark were called inactive.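 Rule for the calls: active = viability at or below 27.92% in each of two runs, the all-compound median minus 4 SD; inconclusive = no clear call, values can overlap the other calls; inactive = the rest.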"}
{"test": "growth suppression of PTEN-deleted HCT116, pilot screen, cell-based, HCT116 clonal line, CellTiter-Glo (AID 824);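 note: 0% = 20 µM Hyamine control and 100% = vehicle cell control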", "details": "60 h, at 10 µM, stronger effect = lower value", "units": {"viability": "%"}}
{"smiles": "CC(C)CC(NS(=O)(=O)c1ccc2c(c1)oc(=O)n2C)C(=O)NCc1cccnc1", "note": "(centres undefined)", "viability": 98.9}
{"smiles": "Cc1csc2ncc(C(=O)NCc3ccccn3)c(=O)n12", "viability": 96.7}
{"smiles": "O=S(=O)(c1ccccc1)N1CCN(C2CCN(Cc3ccccc3)CC2)CC1", "viability": 94.4}
{"smiles": "C=CCn1c(SCC(=O)Nc2cc(C)nn2-c2ccccc2)nnc1C1CCCCC1", "viability": 94.3}
{"smiles": "Cc1ccc(C)c(N2CCN(C(=O)c3cc4ccccc4oc3=O)CC2)c1", "viability": 95.5}
{"smiles": "COc1cc2c(cc1OC)C1=C(C#N)CN(C3CCCCC3)CN1CC2", "viability": 81.1}
{"smiles": "Cn1c(=O)oc2cc(S(=O)(=O)N3CCCC3)ccc21", "viability": 97.2}
{"smiles": "CC(=O)Nc1ccc(NC2(C)C(=O)c3ccccc3C2=O)cc1", "viability": 102}
{"smiles": "COc1cccc(-c2nc(CS(=O)CC(=O)NCc3ccccc3Cl)c(C)o2)c1", "note": "(centres undefined)", "viability": 91.9}
{"smiles": "CC(=O)c1ccc(C(=O)Nc2ccc(N3CCOCC3)cc2)cc1", "viability": 99.6}
{"smiles": "CCOC(=O)N1CCC(N2C(=O)c3ccc(C(=O)NCc4ccc(F)cc4)cc3C2=O)CC1", "viability": 100}
{"smiles": "Cc1ccccc1Cn1c(=O)[nH]c2ccccc21", "viability": 88.5}
{"smiles": "Cc1c(C#N)c2ccccc2n1CC(=O)NCCc1c[nH]c2ccccc12", "viability": 64.3}
{"smiles": "CCOC(=O)c1sc(NC(=O)c2ccc(Cl)s2)cc1C", "viability": 94.9}
{"smiles": "COc1ccc(OC)c(NC(=O)c2c(NC(=O)CNCc3ccco3)sc3c2CCC3)c1", "viability": 88.2}
{"smiles": "CCCOc1ccc(N2C(=O)CC(N3CCN(c4ccccc4F)CC3)C2=O)cc1", "note": "(centres undefined)", "viability": 96.4}
{"smiles": "CC(=O)Nc1nonc1-c1nc2ccccc2n1Cc1nnc(C)o1", "viability": 97.1}
{"smiles": "Cc1ccsc1C1NC(=O)c2c(sc3c2CCN(C)C3)N1", "note": "(centres undefined)", "viability": 98.6}
{"smiles": "O=S(=O)(c1ccccc1)n1ccc2ccccc21", "viability": 89.1}
{"smiles": "CCCS(=O)(=O)N1CCn2c(nc3ccccc32)C1", "viability": 102}
{"smiles": "Cc1ccc(C2/C(=C(/O)c3ccccc3)C(=O)C(=O)N2CCN2CCOCC2)o1", "note": "(centres undefined)", "viability": 96.7}
{"smiles": "CC(NC(=O)Cc1ccccc1)c1nc2ccccc2[nH]1", "note": "(centres undefined)", "viability": 97.1}
{"smiles": "CCOC(=O)/C=C/S(=O)(=O)c1ccc(NC(C)=O)cc1", "viability": 93.5}
{"smiles": "COc1ccc2oc(-c3ccccc3)c(C(=O)N3CCOCC3)c2c1", "viability": 90}
{"smiles": "COc1ccccc1NC(=O)NCCN1C(=O)C2C3C=CC(C3)C2C1=O", "note": "(centres undefined)", "viability": 105}
{"smiles": "CCOC(=O)c1oc2cc(O)ccc2c(=O)c1-c1ccccc1OC", "viability": 92}
{"smiles": "CC(=O)NC(CCS(C)(=O)=O)C(=O)Nc1ccc(Oc2ccccc2)cc1", "note": "(centres undefined)", "viability": 93.5}
{"smiles": "O=C(NCc1ccncc1)C(F)(F)C(F)(F)C(=O)NCc1ccncc1", "viability": 85.4}
{"smiles": "COc1ccc(Cl)cc1N1C(=O)C2CCCN2C1c1ccccc1F", "note": "(centres undefined)", "viability": 95.1}
{"smiles": "COc1ccc(C)cc1NC(=O)c1cnc2scc(C)n2c1=O", "viability": 84.8}
{"smiles": "CC(C)Cn1c(CNC(=O)c2ccccc2)nc2ccccc21", "viability": 93.1}
{"smiles": "Cc1cccc(Nc2ncnc3nc[nH]c23)c1", "viability": 97.6}
{"smiles": "COCCn1c(SCCN2CCOCC2)nc2c1c(=O)[nH]c(=O)n2C", "viability": 101}
{"smiles": "CSCCC(/C(O)=C(\\C#N)c1nc2ccccc2[nH]1)N1C(=O)c2ccccc2C1=O", "note": "(centres undefined)", "viability": 90.8}
{"smiles": "Cc1sc2nc(SC(C)C)nc(N)c2c1C", "viability": 104}
{"smiles": "O=C(O)C1C2C=CC(C2)C1C(=O)OCC1CCCO1", "note": "(centres undefined)", "viability": 94.8}
{"smiles": "O=C(OCCN(C1=NS(=O)(=O)c2ccccc21)c1ccc(Cl)cc1)c1ccco1", "viability": 91.5}
{"smiles": "Brc1ccc(-c2noc(COc3ccc4c(c3)CCC4)n2)o1", "viability": 105}
{"smiles": "CCOC(=O)N1CCC(Nc2cc(C)nc3c(-c4ccccc4OC)c(C)nn23)CC1", "viability": 67.8}
